This is part of a sample that, as a whole, favours compounds with a hit. Of some 83,000 tested, about 20% had one in any assay.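 Each cell line was grown in a 96-well plate and treated with one concentration of compound for 48 hours. Values below 10 were considered active.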 A number with no mark means an inactive call. Calls of active or inactive are those of the source.

The test system of the experiment is SK-MEL-28 melanoma. Kind of experiment: NCI-60 one-dose screen, 48 h (100 = growth as untreated, 0 = no growth, -100 = all killed). The settings on record: 10 µM unless noted. As to the method:
Growth inhibition of the SK-MEL-28 human tumor cell line is measured as a screen for anti-cancer activity. Cells are grown in 96 well plates and exposed to the test compound for 48 hours. Compounds are tested at a single concentration, which is 10^-5 M for most compounds. The reported endpoint is percent growth (GI% or GIPRCNT), where numbers from 0 - 100% represent growth inhibition, and numbers from -100% - 0 represent cell death. For example, a value of 40 represents 60% growth inhibition. A value of 0 means no net growth occurred over the course of the experiment. A value of -40 indicates 40% of cells at the beginning of the experiment died by the end of the experiment. A value of -100 means all cells are dead at the end of the experiment.
NCI-60 Human Tumor Cell Lines Screen was performed using the standard one-dose NCI protocol, which is described in more detail at https://dtp.cancer.gov/discovery_development/nci-60/default.htm.
Compounds with GIPRCNT values below 10 were considered active. Activity score was based on GIPRCNT using the following formula: […]
Score is 0 for GIPRCNT values of 100 or above, 50 for GIPRCNT values of 0, and 100 for GIPRCNT values of -100.
Regarding `C[C@@H]1C[C@H]2C(=O)O[C@@H](C)C(NC(=O)[C@H](Cc3cc(F)cc(F)c3)NC(=O)Nc3ccc(Cl)cc3F)C(=O)N3CCC[C@H]3C(=O)N3CCCC[C@H]3C(=O)N[C@@H](CO)C(=O)N2C1` (stereo not given in full), the growth was 43.9%.
As for `O=C(CSc1nc2ccccc2c(=O)n1-c1ccccc1)Nc1ccc(-c2nc3ccc([N+](=O)[O-])cc3[nH]2)cc1`, the figure is 82.6%; as for `COc1ccc(/C(N)=N/C(N)=N/c2nc3ccccc3s2)cc1`, 79.6%; as for `O=C(NCCn1ccnc1)c1ccc(-c2nc3ccc4[nH]ncc4c3c3c2CCCC3)cc1`, 62.4%.
As for `Cc1ccc(-c2cc3nc(C(Cl)Cl)nc(C)n3n2)cc1`, the figure is 105%; as for `CCCSc1nc(Nc2ccc(/C(C)=N\NC(N)=S)cc2)c(C#N)c(-c2ccccc2)n1`, 84.6%.
`Cc1occc1-c1nc2s/c(=C/c3ccc(-c4cc(C(F)(F)F)ccc4Cl)o3)c(=O)n2n1`: the growth was 112%.
As for `Clc1ccc(N/N=c2/oc3ccccc3cc2-c2cc3ccccc3[nH]2)cc1`, the figure is 97.7%; as for `CCCCNNC(=O)c1ccc(-c2cccc(F)c2F)cc1`, 25.7%.
Regarding `CCc1nn2c(C)cc(C)nc2c1Cc1ccc(/C=C/CN2CCN(CCOCCOCCN3CCN(C/C=C/c4ccc(Cc5c(CC)nn6c(C)cc(C)nc56)cc4)CC3)CC2)cc1`, the growth was -88.9% (active).
The result for `CCOC(=O)c1c(Nc2ccccc2)nn2c(-c3ccccc3)ccnc12` reads 101%; that for `CCN(CC)c1cn(-c2ccc(S(N)(=O)=O)cc2)nn1`, 105%.
As for `CC1(C)CC[C@]2(C(=O)N3CCOCC3)CC[C@]3(C)C(=CC[C@@H]4[C@@]5(C)C/C(=C/c6ccccn6)C(=O)C(C)(C)[C@@H]5CC[C@]43C)[C@@H]2C1`, the figure is 86.1%.
The result for `NC(N)=Nc1ccc(Oc2cccc(Nc3ccc(Br)c(C(F)(F)F)c3)c2)cc1` reads 58.3%; that for `Nc1cc(F)ccc1NC(=O)c1ccc(NC(=O)C/C=C/c2cccnc2)cc1`, 49.4%.
For the molecule `CCNC(=O)Oc1ccc(/C(=C(/C)c2ccccc2)c2ccc(OCCN3CCCCCC3)cc2)cc1`, the growth was -41.8% (active).
Consider `O=C1[C@H]2Cc3c([nH]c4ccccc34)[C@@H](c3ccc(Cl)cc3)N2C(=O)CN1C1CCN(Cc2ccccc2)CC1`, for which the growth is 67.8%.
Turning to `COc1c(N2CC3CCCNC3C2)c(F)cc2c(=O)c(C(=O)N/N=C/c3ccc(N(C)C)cc3)cn(C3CC3)c12` (stereo not given), the growth is 97.8%.
As for `CC(=O)Nc1cccc(Nc2nc(N[C@@H](C)c3ccccc3)c3ccccc3n2)c1`, the figure is 42.3%; as for `N#Cc1cccc(CN2CCC3=C(C2)C(=O)N(Cc2ccc(Cl)cc2)C2=NCCN23)c1`, 48.3%; as for `C=C1CC[C@@H]2[C@]3(C)COC(c4ccccc4)O[C@@H]3CC[C@@]2(C)[C@@H]1C/C=C1/C(=O)OC[C@H]1O` (stereo not given in full), 107%.
With `CCCC(=O)NC(c1cccnc1)c1cc(C(C)(C)C)c2cccnc2c1O` (stereo not given), the growth is 24.6%.
As for `COc1ccc(NC(=O)CSc2nnc(-c3ccc4nc(-c5ccccc5)[nH]c4c3)o2)cc1`, the figure is 99.7%; as for `COc1cc(-c2nn(C(C)(C)C)cc2-c2ccnc(NCCCNS(=O)(=O)c3ccc(C)cc3)n2)ccc1Cl`, 101%; as for `COc1ccc(COc2ccc(/C=C3\C(=O)Nc4ccccc43)cc2OC)cc1`, 107%.
The result for `CC(C)c1ccc(NCc2cn(-c3ccc(C(=O)O)cc3)nc2-c2cc(C(F)(F)F)cc(C(F)(F)F)c2)cc1` reads 93.3%.
As for `CC(=O)O[C@@H]1C(=O)N(c2cnccn2)[C@H]1c1ccccc1[N+](=O)[O-]`, the figure is 57.1%; as for `COc1ccc(-c2cc(-c3ccc(Cl)cc3)c(C#N)c(=O)n2Cc2ccc(C(=O)O)cc2)cc1`, 60.7%.
With `COc1ccc(N2C(=O)c3cc(Cl)ccc3NC2SCc2ccccc2)cc1` (stereo not given), the growth was 99.2%.
As for `NC(N)=Nc1ccc(Oc2cccc(NC(N)=Nc3ccc(I)cc3F)c2)cn1`, the figure is 71.9%; as for `O=C(NNc1nc2cc(F)ccc2n2c(CN3CCC(O)C3)ccc12)c1cnccn1` (stereo not given), 25.5%.
The result for `O=[N+]([O-])c1cc(/C=N/Nc2nc(N/N=C/c3ccc(Cl)c([N+](=O)[O-])c3)nc(N3CCCCC3)n2)ccc1Cl` reads 62.2%; that for `O=S(=O)(NCCCNc1nccc(-c2[nH]c(-c3ccccc3)nc2-c2ccc(Cl)c(O)c2)n1)c1ccc(Br)cc1`, 17.3%; that for `O=S(=O)(NCCNc1nccc(-n2cnc3ccccc32)n1)c1ccc(Br)cc1`, 108%.
As for `Cc1ccc(NC(=O)c2ccc(CN3CCN(C)CC3)cc2)cc1Oc1ccc(-c2[nH]nc3ncnc(N)c23)cc1`, the figure is 88.6%.
For `CC1(C)CC[C@]23CC[C@]4(C)[C@H](CC[C@@H]5[C@@]6(C)CCCN(CO)C(C)(C)[C@@H]6CC[C@]54C)[C@H]2[C@H]1OC3`, the growth is 103%.
`NS(=O)(=O)c1ccc(Nc2nc(Nc3ccccc3)nc3nnc(SCC(=O)NC4CCCCC4)n23)cc1`: the growth was 105%.
As for `COc1cc(/C=C2\C(=O)Nc3cc(Cl)ccc32)ccc1OCc1ccc(F)cc1`, the figure is 105%; as for `CCCn1cnc2c(c1=N)C(c1ccc(Cl)cc1)c1sc3c(C)cccc3c1O2` (stereo not given), 60.9%; as for `O=C(CSc1nc2ccccc2c(=O)n1-c1ccccc1)Nc1cccc(C(=O)/C=C/c2ccccc2)c1`, 102%.

(Values after PubChem BioAssay (NCI).)
